This is a sample that favours compounds with a hit; in the whole collection about 10% have one here.
BAZ2B block = inhibitors of human BAZ2B bromodomain; Q9UIF8; AlphaScreen BAZ2B-H3K14Ac peptide displacement; actives 4.4% (n = 360,000); Potency, µM (doses to about 114 µM), for the others: at the top dose activity change, negative = inhibition, most hits filed as inhibitors; also: % is scaled to controls: 0 for no effect and ±100 for the full control effect; nearly all actives have a fitted effect of over 60% in size
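Multi-concentration screen (max 110 uM) measuring displacement of acetylated histone H3 peptide from BAZ2B by AlphaScreen, using 50 nM protein, 50 nM peptide and 10 ug/mL streptavidin donor plus Ni-chelate acceptor beads.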
JMJD2A Tudor inh = blocks the human JMJD2A Tudor domain. O75164. AlphaScreen JMJD2A-Tudor / H3K4me3 peptide binding. Potency, µM (highest dose often 114 µM), without a hit: at the top dose activity change, negative = inhibition, hits mostly inhibitors. actives 4.4% (n = 390,000); also: % is scaled to controls: 0 for no effect and ±100 for the full control effect; nearly all actives have a fitted effect of over 50% in size
GLS inhibitor = inhibitors of human glutaminase (GLS); GLS enzymatic activity, qHTS titration; Potency, µM (highest dose often 45.5 µM), inactives show at the highest dose activity change, negative = inhibition, hits mostly inhibitors; actives 0.21% (n = 410,000); AID 624170; also: % is scaled to controls: 0 for no effect and ±100 for the full control effect
Target sequence (O94925 whole entry, looked up): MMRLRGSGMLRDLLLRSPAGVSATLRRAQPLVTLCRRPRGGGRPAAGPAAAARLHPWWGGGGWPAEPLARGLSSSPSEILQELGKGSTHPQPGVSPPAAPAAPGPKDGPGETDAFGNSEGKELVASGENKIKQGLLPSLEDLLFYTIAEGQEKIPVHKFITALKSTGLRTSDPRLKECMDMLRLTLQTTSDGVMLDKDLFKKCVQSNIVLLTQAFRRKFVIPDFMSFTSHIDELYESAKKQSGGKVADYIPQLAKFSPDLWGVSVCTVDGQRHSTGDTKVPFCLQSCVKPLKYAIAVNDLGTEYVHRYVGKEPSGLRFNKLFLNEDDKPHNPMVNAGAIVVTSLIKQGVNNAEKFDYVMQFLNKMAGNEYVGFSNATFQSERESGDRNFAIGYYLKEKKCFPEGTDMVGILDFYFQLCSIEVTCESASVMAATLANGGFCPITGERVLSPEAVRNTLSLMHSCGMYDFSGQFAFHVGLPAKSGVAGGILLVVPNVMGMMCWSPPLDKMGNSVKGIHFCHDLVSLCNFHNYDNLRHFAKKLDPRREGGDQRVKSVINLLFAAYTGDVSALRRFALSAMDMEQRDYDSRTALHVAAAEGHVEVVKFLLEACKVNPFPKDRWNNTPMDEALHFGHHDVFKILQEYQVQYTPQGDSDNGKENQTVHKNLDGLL
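Glutamate formation by hKGA was monitored fluorometrically using coupled glutamate oxidase, HRP and Amplex Red. Substrate was added as 1 mM L-glutamine solution; incubation was 30 min at RT after an initial read.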
HP1b binding inh = HP1-beta chromodomain-methylated histone interaction inhibition | Potency, µM (titrated, usually from 114 µM), inactives show at the highest dose activity change, negative = inhibition, actives largely listed as inhibitors | AID 540317 | AlphaScreen HP1-beta / biotin-H3K9me3 peptide binding | P83916 | actives 0.56% (n = 390,000); also: nearly all actives have a fitted effect of over 70% in size
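Compound inhibition of the preformed complex between 50 nM HP1-beta and 50 nM biotinylated H3K9me3 peptide was read by AlphaScreen. Buffer was PBS pH 7.4 with 0.01% Tween-20. Incubations ran 30 min at room temperature, with 10 ug/mL donor/acceptor beads.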
G9a inh = blocks human histone lysine methyltransferase G9a | Q96KQ7 | G9a H3K9 monomethylation, AlphaScreen, 2 h | Potency, µM (highest dose often 102 µM), for inactives: at the top dose activity, negative = inhibition, most hits filed as inhibitors | actives 8.8% (n = 350,000); also: % is scaled to controls: 0 for no effect and ±100 for the full control effect; nearly all actives have a fitted effect of over 75% in size
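G9a (20 nM) preincubated 15 min RT with compounds, then 500 nM biotinylated H3K9 peptide and 20 uM SAM added; 2 h RT reaction. Monomethyl-H3K9 product detected by AlphaScreen with anti-H3K9me1 antibody, streptavidin donor and anti-rabbit IgG acceptor beads.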
Active calls of the source: *; [ ] = dose if it differs, or a comment. Calls follow the shape of the dose curve; as a rule, active = well fitted curve in the direction sought with a large enough effect; inconclusive = small, poorly fitted or top-dose-only effect, or another doubt; inactive = no such curve, though single readings can be large; an effect the other way counts as inactive or inconclusive. Potency is read from the fitted curve at half-maximal effect.

`O=C1NCCNC1c1ccccc1` (centres undefined) gave JMJD2A Tudor inh -6.2%, GLS inhibitor 14.5% and HP1b binding inh 36.2%.
For Cc1cccc(N2C(=O)CC(N3CCOCC3)C2=O)c1 (centres undefined) the results were BAZ2B block 0.6%, JMJD2A Tudor inh -2.5%, GLS inhibitor -1.2%, HP1b binding inh 51.2% and G9a inh -17.6%[59 µM].
`O=S(=O)(N/N=C\c1ccc2c(c1)OCO2)c1ccc(F)cc1` gave BAZ2B block -6.6%, JMJD2A Tudor inh -2.8%, GLS inhibitor 8.1%, HP1b binding inh 53.5% and G9a inh inconclusive.
Screening Clc1ccc2ccc3cccnc3c2n1 returned BAZ2B block 40.7%, JMJD2A Tudor inh -11.1%, GLS inhibitor -0.9%, HP1b binding inh -9.0% and G9a inh 12.5%.
Cc1ccc(C(c2nnnn2C2CCCCC2)N(C)C2CCCCC2)cc1 (centres undefined) was read as BAZ2B block 3.8%, JMJD2A Tudor inh 8.8%, GLS inhibitor 2.6%, HP1b binding inh 19.1% and G9a inh 1.78µM*.
`COc1ccccc1C(=O)OCc1cc(=O)n2ccsc2n1` gave JMJD2A Tudor inh -19.2%, GLS inhibitor 80.6% and HP1b binding inh 6.0%.
O=C(/C=C/c1ccco1)Nc1nc(-c2ccccn2)cs1 was read as BAZ2B block 28.2µM*, JMJD2A Tudor inh 50.1µM*, GLS inhibitor -17.7%, HP1b binding inh 44.7µM* and G9a inh 22.4µM*.
`COc1ccc(CN(C)C(=O)CCN(c2ccccc2)S(=O)(=O)c2ccc(C)cc2)c(OC)c1` gave BAZ2B block -18.2%, JMJD2A Tudor inh -22.1%, GLS inhibitor -1.5%, HP1b binding inh 18.6% and G9a inh -27.9%.
Screening CC1(C)CC(=O)C2=C(C1)N(c1ccc(F)cc1)C(=O)CC2c1cccnc1 (centres undefined) returned BAZ2B block -3.9%, JMJD2A Tudor inh -9.2%, GLS inhibitor -0.1%, HP1b binding inh 39.1% and G9a inh 17.0%.
CCCOc1ccc(/C=N/Nc2ccccc2[N+](=O)[O-])c(O)c1 was read as BAZ2B block inconclusive, JMJD2A Tudor inh -21.2%, GLS inhibitor 10.6%, HP1b binding inh -31.2% and G9a inh inconclusive.
COc1ccccc1NC(=O)C1=C(C)Nc2nnnn2C1c1ccccc1OC (centres undefined) was read as BAZ2B block 1.9%, JMJD2A Tudor inh -14.8%, GLS inhibitor 19.0%, HP1b binding inh 34.0% and G9a inh -21.1%[12.7 µM].
Cc1ccc2nc(Cl)c(C3CC(c4ccco4)=NN3C(=O)CCCC(=O)O)cc2c1 (centres undefined) was read as BAZ2B block -17.0%, JMJD2A Tudor inh -19.3%, GLS inhibitor -3.7%, HP1b binding inh 25.7% and G9a inh inconclusive.
Screening Cc1nc(C/C(=N\Nc2ccccc2)c2ccc(O)cc2O)cs1 returned BAZ2B block 50.1µM*, JMJD2A Tudor inh 50.1µM*, GLS inhibitor 1.3%, HP1b binding inh inconclusive and G9a inh 4.47µM*.
`Cc1ccc(Cl)c(OCCCCN(C)Cc2ccccc2)c1` gave BAZ2B block -34.8%, JMJD2A Tudor inh 2.82µM*, GLS inhibitor -1.1%, HP1b binding inh -35.8% and G9a inh 10µM*.
COc1ccc(CN2CCCCCC2)cc1 was read as BAZ2B block -0.9%, JMJD2A Tudor inh 1µM*, GLS inhibitor 39.0% and HP1b binding inh 23.9%.
For CC(NC(=S)Nc1cccc(F)c1)C(c1cccs1)N1CCOCC1 (centres undefined) the results were BAZ2B block -26.4%, JMJD2A Tudor inh 0.7%, GLS inhibitor 0.0%, HP1b binding inh 21.9% and G9a inh 5.2%.
COc1ccc(-c2csc3ncnc(Cl)c23)cc1 was read as BAZ2B block 11.1%, JMJD2A Tudor inh -5.3%, GLS inhibitor 4.3%, HP1b binding inh 55.3% and G9a inh -2.9%.
For O=S(=O)(Nc1cccc2ccccc12)c1ccccc1 the results were BAZ2B block -1.3%, JMJD2A Tudor inh -22.6%, GLS inhibitor -11.0% and HP1b binding inh 14.6%.
For COc1ccc2c(C)c(CC(=O)N3CCN(C(=O)C4COc5ccccc5O4)CC3)c(=O)oc2c1C (centres undefined) the results were BAZ2B block -1.5%, JMJD2A Tudor inh 17.8µM*, GLS inhibitor -6.2%, HP1b binding inh -21.1% and G9a inh 5.4%.
`Cc1cccc(NC(=O)CCc2nnc3ccc(NCc4ccco4)nn23)n1` gave BAZ2B block 50.1µM*, JMJD2A Tudor inh 16.0%, GLS inhibitor inconclusive, HP1b binding inh 46.0% and G9a inh -7.1%.
`Cc1nc(SCC(=O)Nc2c(C)n(C)n(-c3ccccc3)c2=O)c(C#N)c(C)c1C` gave BAZ2B block 9.8%, JMJD2A Tudor inh -9.0%, GLS inhibitor -1.2%, HP1b binding inh 70.8% and G9a inh 18.6%[12.7 µM].
FC(F)Oc1ccc(-c2csc(NNC3=NCCCCC3)n2)cc1 was read as BAZ2B block inconclusive, JMJD2A Tudor inh inconclusive, GLS inhibitor inconclusive, HP1b binding inh inconclusive and G9a inh 12.6µM*.
COc1ccccc1NC(=O)CN1C(=O)C2(SCC(=O)N2c2ccc(F)c(F)c2)c2ccccc21 (centres undefined) was read as BAZ2B block -0.1%[57.1 µM], JMJD2A Tudor inh -20.1%, GLS inhibitor 5.4%, HP1b binding inh 10.7% and G9a inh -30.0%[59 µM].
Screening CN1CCN(C(=S)c2cn(CCOc3ccccc3F)c3ccccc23)CC1 returned BAZ2B block inconclusive, JMJD2A Tudor inh 50.1µM*, GLS inhibitor -22.0%, HP1b binding inh inconclusive and G9a inh 35.5µM*.
For COc1ccc(Br)cc1/C=N/N1CCN(Cc2ccccc2Cl)CC1 the results were BAZ2B block inconclusive, JMJD2A Tudor inh 39.8µM*, GLS inhibitor -4.3%, HP1b binding inh -26.3% and G9a inh 11.1%[0.501 µM].
Screening Cc1cc(S(=O)(=O)NC2CCCCC2)ccc1OCC(=O)NCc1ccccn1 returned BAZ2B block -26.8%, JMJD2A Tudor inh 28.2µM*, GLS inhibitor 3.6%, HP1b binding inh 21.0% and G9a inh 10.0%[59 µM].
For CN(CC(=O)Nc1ccccc1Cl)C(=O)COC(=O)/C=C/c1ccc(C(F)(F)F)cc1 the results were BAZ2B block 14.9%, JMJD2A Tudor inh 0.7%, GLS inhibitor -10.1%, HP1b binding inh 26.3% and G9a inh 48.3%[12.7 µM].
For CCSc1nnc(NC(=O)c2ccco2)s1 the results were BAZ2B block 8.2%, JMJD2A Tudor inh -5.9%, GLS inhibitor 9.4%, HP1b binding inh 15.1% and G9a inh -33.2%[59 µM].
COc1cccc(-c2nn[nH]n2)c1O was read as BAZ2B block 56.2µM*, JMJD2A Tudor inh inconclusive, GLS inhibitor 3.6%, HP1b binding inh 26.6% and G9a inh 3.55µM*.
`COc1ccccc1CNS(=O)(=O)CCNC1CCCCC1` gave JMJD2A Tudor inh -14.4%, GLS inhibitor -3.0% and HP1b binding inh 50.4%.

Source: PubChem BioAssay
